Most compounds without a hit are left out; they make up all but 0.93% or so of the library.
CIT2-GFP yeast = alters CIT2-GFP fluorescence in TOR pathway yeast screen; S. cerevisiae CIT2-GFP strain, flow cytometry, 3 h; 100 means same as DMSO wells; GFP response vs DMSO, % at 10 µM; 320,000 tested, 0.065% active; AID 2029;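 active means GFP response relative to DMSO above a set limit, near the screen mean plus 3 SD, cut at about 150% in these data; inconclusive means Fewer than 70 cells measured for a yeast strain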;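 further: ratio of well median GFP fluorescence to mean of DMSO wells on the plate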
AGP1-GFP MLPCN = yeast TOR pathway AGP1-GFP modulation | S. cerevisiae AGP1-GFP multiplex flow cytometry, 3 h; GFP as percent of DMSO wells | GFP response vs DMSO, % at 10 µM | 320,000 tested, 0.02% active;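 active means GFP response relative to DMSO above a set limit, near screen average plus 3 SD, cut at about 150% in these data; inconclusive means fewer than 70 cells counted for the yeast strain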;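 further: median GFP channel fluorescence of the gated AGP1 strain per well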
LAP4 TOR yeast = yeast TOR pathway LAP4-GFP modulation; S. cerevisiae LAP4-GFP multiplex, flow cytometry GFP, 3 h; median GFP as percent of DMSO wells; AID 2023; GFP response vs DMSO, % at 10 µM; 320,000 tested, 0.34% active;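 active means GFP response vs DMSO above a set limit, about the screen mean plus 3 SD, cut at about 150% in these data; inconclusive means under 70 cell events counted for the yeast strain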
RPL19A TOR yeast = modulators of TOR pathway RPL19A-GFP in S. cerevisiae; S. cerevisiae RPL19A-GFP strain, flow cytometry, 3 h; hits give low values; percent response vs DMSO, % at 10 µM; 330,000 tested, 0.3% active;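 active means percent response vs DMSO below 50%; inconclusive means fewer than 70 events counted for the yeast strain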;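 further: median channel GFP fluorescence of the barcoded RPL19A-GFP strain; ratio of sample median GFP to plate DMSO average so 100% = DMSO; lower means less RPL19A-GFP as with rapamycin TOR inhibition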
MEP2 TOR yeast = yeast TOR pathway MEP2-GFP modulation; S. cerevisiae MEP2-GFP strain, flow cytometry GFP, 3 h; 100% = DMSO control level; GFP response vs DMSO, % at 10 µM; 330,000 tested, 0.51% active; AID 2016;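 active means GFP response versus DMSO above a set limit, roughly screen mean plus 3 SD, cut at about 180% in these data; inconclusive means fewer than 70 cells counted for a yeast strain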;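 further: median GFP fluorescence of the barcode-gated MEP2-GFP cells per well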
* hit, by the source's call; [ ] = remark or other dose.

For O=C(N/N=C/c1sc(=O)n(Cc2ccc(Br)cc2)c1Cl)c1ccco1 the results were CIT2-GFP yeast inconclusive, AGP1-GFP MLPCN inconclusive, LAP4 TOR yeast 56, RPL19A TOR yeast 52 and MEP2 TOR yeast 238*[may fluoresce violet].
For CCOC(=O)N1CCC(N2Cc3cccc(C(=O)Nc4ccc(OCC)cc4)c3C2=O)CC1 the results were CIT2-GFP yeast 100, AGP1-GFP MLPCN 109, LAP4 TOR yeast 105, RPL19A TOR yeast 98 and MEP2 TOR yeast 99.
Screening COc1ccccc1/C=C/C(=O)NCC(=O)N/N=C/c1ccc(C)o1 returned CIT2-GFP yeast 106, AGP1-GFP MLPCN 107, LAP4 TOR yeast 111, RPL19A TOR yeast 103 and MEP2 TOR yeast 102.
For CCc1nnc(NC(=O)c2ccc(S(=O)(=O)N(CC)Cc3ccccc3)cc2)o1 the results were CIT2-GFP yeast 107, AGP1-GFP MLPCN 99, LAP4 TOR yeast 141, RPL19A TOR yeast 96 and MEP2 TOR yeast 104.
`O=C(COc1ccc(Br)cc1Cl)NNC(=O)c1ccccc1` gave CIT2-GFP yeast 91, AGP1-GFP MLPCN 99, LAP4 TOR yeast 104, RPL19A TOR yeast 99 and MEP2 TOR yeast 101.
COc1ccccc1CNC(=O)CN1NS(=O)(=O)c2ccccc2C1=O was read as CIT2-GFP yeast 95, AGP1-GFP MLPCN 97, LAP4 TOR yeast 94, RPL19A TOR yeast 101 and MEP2 TOR yeast 100.
`COC(=O)/N=C/c1c(NCc2ccccc2)nc2c(C)cccn2c1=O` gave CIT2-GFP yeast 91, AGP1-GFP MLPCN 95, LAP4 TOR yeast 109, RPL19A TOR yeast 98 and MEP2 TOR yeast 103.
Screening COc1ccccc1N1CCN(C(=O)CSc2ccc3c(C)cc(C)nc3n2)CC1 returned CIT2-GFP yeast inconclusive, AGP1-GFP MLPCN inconclusive, LAP4 TOR yeast inconclusive, RPL19A TOR yeast 13*[may fluoresce violet] and MEP2 TOR yeast inconclusive.
`CC(=O)c1ccc2noc(-c3cccc(F)c3)c2c1` gave CIT2-GFP yeast inconclusive, AGP1-GFP MLPCN 19, LAP4 TOR yeast 68, RPL19A TOR yeast 59 and MEP2 TOR yeast 193*[may fluoresce violet].
Screening COc1ccc(NC(=S)NCCCCCC(=O)C[N+](=O)[O-])cc1 returned CIT2-GFP yeast 63, AGP1-GFP MLPCN 84, LAP4 TOR yeast 251*, RPL19A TOR yeast 88 and MEP2 TOR yeast 119.
Cc1cc(Nc2cccc(Cl)c2)nc(NCc2ccccc2)n1 was read as CIT2-GFP yeast 100, AGP1-GFP MLPCN 97, LAP4 TOR yeast 96, RPL19A TOR yeast 102 and MEP2 TOR yeast 98.
Screening CCOc1ccccc1N(CC(=O)Nc1cccnc1)S(C)(=O)=O returned CIT2-GFP yeast inconclusive, LAP4 TOR yeast 98, RPL19A TOR yeast 40*[may fluoresce violet] and MEP2 TOR yeast 552*[may fluoresce violet].
CC1(C)CNC(=O)c2sc(N3CCCCC3)nc2C1 was read as CIT2-GFP yeast 100, AGP1-GFP MLPCN 98, LAP4 TOR yeast 96, RPL19A TOR yeast 95 and MEP2 TOR yeast 98.
`Cc1nc2nc(SCc3ccccc3)[nH]n2c(=O)c1CCC(C)C` gave CIT2-GFP yeast 109, AGP1-GFP MLPCN 98, LAP4 TOR yeast 94, RPL19A TOR yeast 104 and MEP2 TOR yeast 108.
Screening O=C(Nc1cccnc1)c1ccc(-c2ccc(Cl)cc2)o1 returned CIT2-GFP yeast 66, AGP1-GFP MLPCN 74, LAP4 TOR yeast 245*, RPL19A TOR yeast 84 and MEP2 TOR yeast 88.
`c1ccc(Nc2nc(-c3ccccn3)cs2)cc1` gave CIT2-GFP yeast 76, AGP1-GFP MLPCN 46, LAP4 TOR yeast 102, RPL19A TOR yeast 79 and MEP2 TOR yeast 91.
Screening CC(Oc1ccc2c3c(c(=O)oc2c1)CCC3)C(=O)NCCN1CCOCC1 (stereo not given) returned CIT2-GFP yeast 102, AGP1-GFP MLPCN 108, LAP4 TOR yeast 101, RPL19A TOR yeast 104 and MEP2 TOR yeast 111.
Screening O=C(O)c1ccc2c3c(ncnc13)-c1ccccc1C2=O returned CIT2-GFP yeast 116, AGP1-GFP MLPCN 99, LAP4 TOR yeast 170*, RPL19A TOR yeast 101 and MEP2 TOR yeast 150.
Screening Cc1[nH][nH]c(=O)c1C(c1ccc(-c2ccc(F)cc2)o1)c1c(C)[nH][nH]c1=O returned CIT2-GFP yeast 98, AGP1-GFP MLPCN 98, LAP4 TOR yeast 100, RPL19A TOR yeast 107 and MEP2 TOR yeast 106.
Cc1ccc(NC(=O)CN2C(=O)c3ccccc3S2(=O)=O)c(C)c1 was read as CIT2-GFP yeast inconclusive, AGP1-GFP MLPCN inconclusive, LAP4 TOR yeast 68, RPL19A TOR yeast 33*[may fluoresce violet] and MEP2 TOR yeast 276*[may fluoresce violet].
Screening N#Cc1cc2c(=O)n3ccccc3nc2n(Cc2cccnc2)c1=O returned CIT2-GFP yeast inconclusive, AGP1-GFP MLPCN 19, LAP4 TOR yeast 81, RPL19A TOR yeast 41*[may fluoresce violet] and MEP2 TOR yeast 188*[may fluoresce violet].
`O=C(COC(=O)c1ccc(Br)o1)NCc1cccs1` gave CIT2-GFP yeast 93, AGP1-GFP MLPCN 93, LAP4 TOR yeast 97, RPL19A TOR yeast 95 and MEP2 TOR yeast 99.
For COc1cc(/C=C/C(=O)c2c(O)ccc3c(C)cc(=O)oc23)ccc1O the results were CIT2-GFP yeast 61, AGP1-GFP MLPCN 88, LAP4 TOR yeast 160*, RPL19A TOR yeast 89 and MEP2 TOR yeast 91.
For COc1ccc2nc(C)cc(Sc3nc4ccccc4s3)c2c1 the results were CIT2-GFP yeast inconclusive, AGP1-GFP MLPCN inconclusive, LAP4 TOR yeast 65, RPL19A TOR yeast 43*[may fluoresce violet] and MEP2 TOR yeast 675*[may fluoresce violet].
For C/C(=N/NC(N)=S)c1cc2ccc(O)cc2oc1=O the results were CIT2-GFP yeast inconclusive, AGP1-GFP MLPCN inconclusive, LAP4 TOR yeast 81, RPL19A TOR yeast 20*[may fluoresce violet] and MEP2 TOR yeast inconclusive.
`O=C(N/N=C/c1c[nH]c2ccccc12)c1sc2ccccc2c1Cl` gave CIT2-GFP yeast 101, AGP1-GFP MLPCN 99, LAP4 TOR yeast 90, RPL19A TOR yeast 103 and MEP2 TOR yeast 99.
O=C(Cc1ccccc1)NN1C(=O)C2C3C=CC(C3)C2C1=O (stereo not given) was read as CIT2-GFP yeast inconclusive, LAP4 TOR yeast 110, RPL19A TOR yeast 60 and MEP2 TOR yeast 232*[may fluoresce violet].
Brc1cccc(CN2CCN(c3ncccn3)CC2)c1 was read as CIT2-GFP yeast 101, AGP1-GFP MLPCN 104, LAP4 TOR yeast 96, RPL19A TOR yeast 104 and MEP2 TOR yeast 104.
COc1cc(C(CCN2CCCC2)c2c(OC)cc(OC)c3c(-c4ccccc4)cc(=O)oc23)cc(OC)c1OC (stereo not given) was read as CIT2-GFP yeast inconclusive, AGP1-GFP MLPCN inconclusive, LAP4 TOR yeast 69, RPL19A TOR yeast 43*[may fluoresce violet] and MEP2 TOR yeast 284*[may fluoresce violet].
`O=C(COC(=O)c1ccc2ccccc2n1)Nc1ncc(C(F)(F)F)cc1Cl` gave CIT2-GFP yeast inconclusive, AGP1-GFP MLPCN inconclusive, LAP4 TOR yeast 92, RPL19A TOR yeast 38*[may fluoresce violet] and MEP2 TOR yeast 276*[may fluoresce violet].
CCOc1ccc(/C=C/C(=O)c2cc(Br)ccc(=O)c2O)cc1 was read as CIT2-GFP yeast 91, AGP1-GFP MLPCN 84, LAP4 TOR yeast 102, RPL19A TOR yeast 96 and MEP2 TOR yeast 94.
